According to the supplement of paper PMC12350171:
Where a name gives a salt, the structure may show the parent alone. Values without a mark were called inactive.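 The calls were made as follows: active = AUC significantly below DMSO controls by Student t-fit with adjusted P under 0.01; inactive = not significantly reduced.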

tested on: Haemophilus parainfluenzae; test: growth AUC normalised to DMSO control (fraction of control); higher = less growth inhibition, active = hit call of the paper; conditions: 20 µM
How it was run: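 Pathogens were passaged twice under anaerobic conditions, then inoculated into pre-reduced mGAM plates at a starting OD578 of 0.01, with compound at 20 μM and 1% DMSO, and sealed with breathable membranes. For Haemophilus parainfluenzae, the medium was supplemented with hemin and NAD. OD578 was read every hour for 24 h in three biological replicates. Growth-curve AUC was calculated by the trapezoidal rule up to the exponential-to-stationary transition and normalised to DMSO controls on the same plate.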

Structure (SMILES)	growth AUC normalised to DMSO control
CN(C)CCCC1(c2ccc(F)cc2)OCc2cc(C#N)ccc21 (configuration not stated) [Citalopram hydrobromide]	1.01
O=C(O)CCNC(=O)c1ccc(/N=N/c2ccc(O)c(C(=O)O)c2)cc1 [Balsalazide disodium salt]	1.07
NS(=O)(=O)c1cc(Cl)c(Cl)c(S(N)(=O)=O)c1 [Dichlorphenamide]	1.03
CCN1CCCC1CNC(=O)c1cc(S(=O)(=O)CC)c(N)cc1OC (configuration not stated) [Amisulpride]	0.997
CCC[C@H](N[C@@H](C)C(=O)N1[C@H](C(=O)O)C[C@@H]2CCCC[C@@H]21)C(=O)OCC [Perindopril]	1.01
Nc1nc(=S)c2ncn([C@@H]3O[C@H](CO)[C@@H](O)[C@H]3O)c2[nH]1 [Thioguanosine]	0.973
COc1cc(NC(C)CCCN)c2ncccc2c1 (configuration not stated) [Primaquine diphosphate]	1.08
